Results published in PubChem BioAssay (NCATS).
“And” between values parts separate entries of the source, which are not always exact repeats. Identical values can stand only once. Unmarked numbers belong to inactive results. Inconclusive results are not listed. Where a call stands in place of a potency, no number is given. The source made the active and inactive calls. Unless noted, calls follow the shape of the dose curve; as a rule, active = well fitted curve in the direction sought with a large enough effect; inconclusive = small, poorly fitted or top-dose-only effect, or another doubt; inactive = no such curve, though single readings can be large; an effect the other way counts as inactive or inconclusive.

What was measured:
[1] = Cell Viability - Jurkat (AID 426;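 active = dose-dependent loss of cell ATP signal giving a full or clear fitted curve, ranked by lower potency value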;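 also: potency is read from the fitted curve at half-maximal effect; cells exposed to compound for 40 hours at 37 °C before ATP read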); details: qHTS
Method in brief: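 Cells of the human T-cell leukemia line Jurkat (E6-1) are seeded at 5000 per well, treated with compound across a concentration range for 40 hours at 37 °C, then lysed with CellTiter-Glo; luminescence reports ATP.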

[2] = Cell Viability - Hek293 (AID 427;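 active = compounds whose dose-response curve shows a full or clear partial loss of cell viability, called from curve shape rather than a numeric limit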;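 also: potency is read from the fitted curve at half-maximal effect; cells exposed to compound for 40 hours at 37 °C before reading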); details: qHTS
Method in brief: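 Luminescent ATP read-out (CellTiter-Glo, 20 min RT) after 40 hr compound exposure at 37 °C in complete medium. Signal normalized to DMSO (basal) and 100 uM tamoxifen (100% inhibition); concentration-response fitted with the standard Hill equation to give AC50.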

[3] = Cellular Toxicity (caspase-3) BJ (AID 658); details: BJ fibroblasts, luminescence; Potency: caspase-3 activation; series mostly up to 91.7 µM
Method in brief: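 qHTS, BJ fibroblasts, 1000 cells/well; 5 hr preincubation, 16 hr compound, 37 °C; Caspase-Glo 3/7 reagent, 1 hr RT; luminescence. DMSO = 0%, 10 uM staurosporine = 100%. Hill-equation AC50.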

[4] = target: Vitamin D3 receptor (Homo sapiens) (UniProt P11473); test: qHTS assay for small molecule agonists of vitamin D receptor signaling (AID 588543; calls by dose curve); details: HEK293T VDR-UAS-bla, beta-lactamase ratio, 16 h; series mostly up to 76.8 µM
Method in brief: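 VDR-UAS-bla HEK293T cells, 2000/well, 2% charcoal-stripped FBS; compound titration 16 h at 37 C; CCF4 beta-lactamase ratio read. Normalized to 50 nM 1-alpha,25-dihydroxyvitamin D3 (100%) and DMSO; Hill fit gives EC50, efficacy.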

[5] = qHTS assay for small molecule agonists of the antioxidant response element (ARE) signaling pathway (AID 651741; active = well fitted activation curve with a large enough effect in the signal ratio; the % refers to the signal ratio; also: potency is read from the fitted curve at half-maximal effect); details: HepG2 ARE-bla reporter, beta-lactamase FRET ratio, 16 h; series mostly up to 96 µM
Method in brief: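 Stably integrated ARE-beta-lactamase reporter HepG2 cells; 16 h compound incubation, 37 C; LiveBLAzer FRET substrate 2 h at room temperature; fluorescence intensity.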

[6] = qHTS assay for small molecule activators of the nuclear factor-kappa B (NF-kB) signaling pathway (AID 651749; active = well fitted activation curve with a large enough effect in the signal ratio; the % refers to the signal ratio); details: NF-kB-bla ME-180 cells, beta-lactamase FRET ratio, 16 h; stronger effect = higher value
Method in brief: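 In this qHTS format, compounds acting as activators increase NF-kB-driven beta-lactamase in ME-180 cells, measured as disrupted FRET after 16 hr exposure at 37C and 5% CO2.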

[7] = target: Tumor necrosis factor (Homo sapiens) (UniProt P01375); test: qHTS assay to identify small molecules that stimulate Tumor Necrosis Factor-alpha (TNF-alpha) secretion (AID 651757; active = well fitted curve in the direction sought with a large enough effect in the signal ratio; the % refers to the signal ratio); details: Human cells, HTRF 665/615 ratio; series mostly up to 92.2 µM
Method in brief: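 Human monocytic THP-1 cells are plated, treated with compound and held at 37 C for 17 hrs. Labeled anti-TNF-alpha antibody mixture is then added; after 3 hr at room temperature, TR-FRET signal reports secreted TNF-alpha.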

[8] = Cellular Toxicity (caspase-3) Jurkat (AID 655); details: Jurkat caspase-3 activation, luminescence; caspase-3 activation: at 92.2 µM (top of the series), DMSO = 0%, tamoxifen = 100%;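 also: cells exposed to compound for 16 h at 37 °C before reading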
Method in brief: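 Jurkat cells (5000/well) in complete medium exposed 16 h at 37 C; caspase-3/7 activity read by Caspase-Glo luminescence after 20 min at room temperature. Normalized to DMSO and 100 uM tamoxifen; AC50 from Hill fits.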

[9] = Cellular Toxicity (caspase-3) Hek293 (AID 664); details: HEK293 caspase-3 activation, DMSO = 0%, 100 µM tamoxifen = 100%; at 92.2 µM (top of the series);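 also: cells exposed to compound for 16 h at 37 °C before readout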
Method in brief: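 qHTS, HEK293 (human embryonic kidney), 16 h cpd exposure in complete medium. Caspase-3/7 activation = luminescence increase; normalized to DMSO/100 uM tamoxifen; Hill-fit AC50.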

[10] = Cell Viability - LYMP1-002 - Assay at 24 hr (AID 993); details: LYMP1-002 lymphoblastoid cells viability; series mostly up to 92.2 µM
Method in brief: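 Acute toxicity is measured as concentration-dependent loss of cellular ATP in a human lymphoblastoid line (Coriell LYMP1-002) after 24 h treatment in complete medium. ATP is quantified by luciferase luminescence and AC50 derived by Hill modelling.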

[11] = target: Peroxisome proliferator-activated receptor gamma (Homo sapiens) (UniProt P37231); test: qHTS assay for small molecule agonists of peroxisome proliferator-activated receptor gamma signaling (AID 588536; active = well fitted curve in the direction sought with a large enough effect in the signal ratio, with a control signal flat, not every such curve was filed as active; the % refers to the signal ratio); details: HEK293 PPARg-UAS-bla, beta-lactamase ratio, 16 h, percent of rosiglitazone response, DMSO as zero; series mostly up to 76.7 µM
Method in brief: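 Compound treatment: 16 h, 37 C, HEK293 GeneBLAzer cells. Detection: CCF4, 2 h RT. Values: Hill-fit EC50, efficacy as % of 2 uM rosiglitazone.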

[12] = qHTS assay for small molecule activators of the p53 signaling pathway (AID 651743; active = well fitted activation curve with a large enough effect in the signal ratio, not every such curve was filed as active; the % refers to the signal ratio); details: HCT-116 p53RE-bla, beta-lactamase FRET ratio, 16 h; activation: stronger effect = higher value
Method in brief: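 Following 16 hours of compound exposure at 37 C, HCT-116 cells bearing the p53RE-bla reporter were loaded with LiveBLAzer B/G FRET substrate for 2 hours at room temperature and fluorescence intensity was recorded.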

[13] = target: Nuclear receptor ROR-gamma (Homo sapiens) (UniProt P51449); test: qHTS assay for small molecule antagonists of the retinoid-related orphan receptor gamma (ROR-gamma) signaling pathway (AID 651802); details: ROR-gamma antagonist cell reporter assay; series mostly up to 92.2 µM; also: nearly all actives have a fitted effect of over 60% in size; also: potency is read from the fitted curve at half-maximal effect
Method in brief: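 Steps: cells dispensed; compound or DMSO transferred by pin tool; doxycycline added to induce the ROR response element-driven luciferase; plates held 16hr at 37C; ONE-Glo added and luminescence measured.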

[14] = qHTS assay for small molecule antagonists of the retinoid-related orphan receptor gamma (ROR-gamma) signaling pathway - cell viability counter screen (AID 720652; active = well fitted curve in the direction sought with a large enough effect in the repeat runs; an effect the other way counts as inactive or inconclusive;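 also: CHO reporter cells with doxycycline-induced ROR-gamma expression; compound exposure lasted 16 hr before ATP read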); details: RORgamma reporter cell line viability counter screen; series mostly up to 92.2 µM
Method in brief: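 Steps: seed CHO cells bearing TET-inducible ROR and ROR response element-luciferase; rest 5 hr at 37 C; add compound, then doxycycline; incubate 16 hr; add CellTiter-Glo and read luminescence as ATP-based viability.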

[15] = Cell Viability - LYMP2-003 (AID 965); details: LYMP2-003 lymphoblastoid cell viability; series mostly up to 92.2 µM;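 also: cells exposed to compounds for 24 h before reading; nearly all actives have a fitted effect of over 50% in size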; also: potency is read from the fitted curve at half-maximal effect
Method in brief: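 Human lymphoblastoid LYMP2-003 cells, 2500/well, exposed to compounds for 24 h at 37 C in complete medium. Viability read as intracellular ATP by CellTiter-Glo luminescence; AC50 from Hill-equation fits of qHTS concentration-response data.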

[16] = target: Estrogen receptor (Homo sapiens) (UniProt P03372); test: qHTS assay for small molecule antagonists of estrogen receptor alpha signaling (AID 588513; active = well fitted curve in the direction sought with a large enough effect in the signal ratio, with a control signal flat, not every such curve was filed as active; the % refers to the signal ratio); details: ER-alpha-UAS-bla HEK293, beta-lactamase ratio, antagonist mode; series mostly up to 76.9 µM
Method in brief: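 ER-alpha-UAS-bla GripTite HEK 293 cells in 2% charcoal/dextran-treated FBS medium; compounds titrated (1:2, duplicate), then stimulated with 0.5 nM 17-beta-estradiol for 18 h at 37C. CCF4 beta-lactamase fluorescence; Hill-fit IC50 and efficacy.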

[17] = target: Voltage-gated inwardly rectifying potassium channel KCNH2 (Homo sapiens) (UniProt Q12809); test: qHTS Assay for Small Molecule Inhibitors of the Human hERG Channel Activity (AID 588834); details: U2OS BacMam hERG, FluxOR thallium flux fluorescence; series mostly up to 92.2 µM;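 also: top concentration of the series differs between compounds; lower thallium flux fluorescence means stronger hERG block; nearly all actives have a fitted effect of over 50% in size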
Method in brief: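 Thallium serves as surrogate for K+ influx through BacMam-delivered hERG in U2OS cells. Compounds are added for about 10 minutes after dye loading; stimulation buffer then starts flux, monitored kinetically on FDSS.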

[18] = qHTS assay for small molecule activators of the human pregnane X receptor (PXR) signaling pathway (AID 720659; call rule not given here); details: DPX-2 HepG2 CYP3A4-luciferase, 24 h; series mostly up to 92.3 µM
[19] = Cell Viability - LYMP1-002 - Assay at 16 hr (AID 948); details: LYMP1-002 lymphoblastoid cell viability; series mostly up to 92.2 µM
Method in brief: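 LYMP1-002 human lymphoblastoid cells, 2500/well, were treated with compounds for 16 hr at 37 C in complete medium. Viability was read as intracellular ATP by CellTiter-Glo luminescence, and AC50 was derived from a Hill fit to concentration-response data.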

[20] = target: Cytochrome P450 3A4 (Homo sapiens) (UniProt P08684); test: qHTS Assay for Inhibitors and Substrates of Cytochrome P450 3A4 (AID 884); details: recombinant CYP3A4, Luciferin-PPXE luminescence; series mostly up to 57.1 µM; also: nearly all actives have a fitted effect of over 50% in size
Method in brief: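 Luminescent readout of luciferin produced by CYP3A4 (20 nM) dealkylation of Luciferin-PPXE, 25 uM (its KM). NADPH-driven reaction ran 60 min at RT after 10 min compound preincubation; data scaled to 57 uM ketoconazole as 100% inhibition.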

Nuclear receptor ROR-gamma (Homo sapiens), sequence (P51449 whole entry, looked up): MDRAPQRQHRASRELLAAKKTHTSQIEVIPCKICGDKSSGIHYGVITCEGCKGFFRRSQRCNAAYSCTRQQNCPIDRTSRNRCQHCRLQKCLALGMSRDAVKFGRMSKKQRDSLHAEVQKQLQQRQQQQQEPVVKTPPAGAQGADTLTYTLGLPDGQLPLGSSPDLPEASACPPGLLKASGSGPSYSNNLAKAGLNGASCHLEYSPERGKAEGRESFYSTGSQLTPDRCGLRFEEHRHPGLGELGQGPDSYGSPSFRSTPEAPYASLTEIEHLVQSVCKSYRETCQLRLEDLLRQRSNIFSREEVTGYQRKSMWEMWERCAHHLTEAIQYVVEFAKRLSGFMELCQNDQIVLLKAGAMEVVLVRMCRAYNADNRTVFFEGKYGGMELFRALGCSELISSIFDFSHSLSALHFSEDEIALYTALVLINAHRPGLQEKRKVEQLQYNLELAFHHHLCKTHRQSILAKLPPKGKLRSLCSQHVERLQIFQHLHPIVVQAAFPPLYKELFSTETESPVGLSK
Voltage-gated inwardly rectifying potassium channel KCNH2 (Homo sapiens), sequence (Q12809 whole entry, looked up): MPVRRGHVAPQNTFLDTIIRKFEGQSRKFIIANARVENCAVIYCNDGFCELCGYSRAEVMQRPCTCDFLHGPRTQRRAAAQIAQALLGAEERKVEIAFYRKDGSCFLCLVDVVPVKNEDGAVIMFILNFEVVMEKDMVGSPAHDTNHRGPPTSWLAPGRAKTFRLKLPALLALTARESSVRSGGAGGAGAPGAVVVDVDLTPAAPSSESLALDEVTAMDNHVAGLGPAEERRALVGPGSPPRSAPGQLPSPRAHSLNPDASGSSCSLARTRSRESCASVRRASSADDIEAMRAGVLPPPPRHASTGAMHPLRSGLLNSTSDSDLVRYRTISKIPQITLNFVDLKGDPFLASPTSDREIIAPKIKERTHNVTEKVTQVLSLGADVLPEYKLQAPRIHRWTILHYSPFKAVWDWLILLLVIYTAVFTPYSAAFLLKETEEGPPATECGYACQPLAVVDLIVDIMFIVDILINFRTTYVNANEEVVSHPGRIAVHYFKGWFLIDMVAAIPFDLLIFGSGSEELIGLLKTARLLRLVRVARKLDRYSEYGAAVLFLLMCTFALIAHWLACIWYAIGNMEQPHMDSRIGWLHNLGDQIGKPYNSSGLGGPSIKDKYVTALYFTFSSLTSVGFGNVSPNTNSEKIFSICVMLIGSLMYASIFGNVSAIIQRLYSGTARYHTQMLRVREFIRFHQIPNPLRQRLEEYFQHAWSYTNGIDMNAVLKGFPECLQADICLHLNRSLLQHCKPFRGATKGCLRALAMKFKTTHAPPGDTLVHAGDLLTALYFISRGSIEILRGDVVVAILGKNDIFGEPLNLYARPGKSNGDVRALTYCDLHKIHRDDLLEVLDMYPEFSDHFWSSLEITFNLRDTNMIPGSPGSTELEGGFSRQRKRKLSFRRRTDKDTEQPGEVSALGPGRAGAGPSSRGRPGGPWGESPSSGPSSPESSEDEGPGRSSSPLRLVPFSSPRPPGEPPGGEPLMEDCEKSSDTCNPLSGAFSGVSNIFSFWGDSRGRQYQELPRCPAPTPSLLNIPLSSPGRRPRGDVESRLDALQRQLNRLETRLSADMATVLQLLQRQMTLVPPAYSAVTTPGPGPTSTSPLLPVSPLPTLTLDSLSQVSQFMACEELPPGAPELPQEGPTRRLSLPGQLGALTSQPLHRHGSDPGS
Tumor necrosis factor (Homo sapiens), sequence (P01375 whole entry, looked up): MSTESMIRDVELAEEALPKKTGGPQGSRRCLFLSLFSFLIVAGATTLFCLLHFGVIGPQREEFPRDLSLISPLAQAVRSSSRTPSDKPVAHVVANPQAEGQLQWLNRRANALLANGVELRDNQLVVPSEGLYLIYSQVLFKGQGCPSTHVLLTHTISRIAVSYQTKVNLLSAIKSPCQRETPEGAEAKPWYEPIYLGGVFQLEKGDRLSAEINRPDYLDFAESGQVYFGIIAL
Vitamin D3 receptor (Homo sapiens), sequence (P11473 whole entry, looked up): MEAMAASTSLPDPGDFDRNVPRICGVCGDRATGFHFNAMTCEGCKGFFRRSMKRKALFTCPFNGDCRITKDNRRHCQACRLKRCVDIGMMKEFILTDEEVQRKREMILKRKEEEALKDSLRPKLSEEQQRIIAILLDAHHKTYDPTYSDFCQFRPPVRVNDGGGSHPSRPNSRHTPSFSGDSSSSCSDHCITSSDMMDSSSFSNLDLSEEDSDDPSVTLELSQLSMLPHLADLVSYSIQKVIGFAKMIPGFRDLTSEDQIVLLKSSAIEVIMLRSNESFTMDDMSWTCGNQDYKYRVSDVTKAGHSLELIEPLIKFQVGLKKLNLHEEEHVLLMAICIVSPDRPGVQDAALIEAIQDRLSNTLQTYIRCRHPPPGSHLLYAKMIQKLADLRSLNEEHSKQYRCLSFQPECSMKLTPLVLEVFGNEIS
Estrogen receptor (Homo sapiens), sequence (P03372 whole entry, looked up): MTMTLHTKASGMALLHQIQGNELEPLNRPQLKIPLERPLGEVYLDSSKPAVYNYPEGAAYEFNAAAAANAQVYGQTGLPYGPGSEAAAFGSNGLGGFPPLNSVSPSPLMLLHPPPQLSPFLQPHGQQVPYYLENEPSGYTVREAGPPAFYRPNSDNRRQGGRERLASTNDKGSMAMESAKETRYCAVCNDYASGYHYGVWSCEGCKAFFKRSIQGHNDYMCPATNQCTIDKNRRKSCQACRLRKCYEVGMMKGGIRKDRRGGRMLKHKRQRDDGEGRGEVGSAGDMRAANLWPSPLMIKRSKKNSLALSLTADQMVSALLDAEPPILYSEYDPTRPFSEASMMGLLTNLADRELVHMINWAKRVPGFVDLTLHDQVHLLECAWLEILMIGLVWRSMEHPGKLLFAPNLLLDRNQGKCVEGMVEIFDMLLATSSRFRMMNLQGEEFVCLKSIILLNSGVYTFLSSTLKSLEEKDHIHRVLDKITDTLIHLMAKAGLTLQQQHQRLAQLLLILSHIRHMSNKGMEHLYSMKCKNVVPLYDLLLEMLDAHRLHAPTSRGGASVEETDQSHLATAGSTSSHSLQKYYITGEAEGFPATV
Cytochrome P450 3A4 (Homo sapiens), sequence (P08684 whole entry, looked up): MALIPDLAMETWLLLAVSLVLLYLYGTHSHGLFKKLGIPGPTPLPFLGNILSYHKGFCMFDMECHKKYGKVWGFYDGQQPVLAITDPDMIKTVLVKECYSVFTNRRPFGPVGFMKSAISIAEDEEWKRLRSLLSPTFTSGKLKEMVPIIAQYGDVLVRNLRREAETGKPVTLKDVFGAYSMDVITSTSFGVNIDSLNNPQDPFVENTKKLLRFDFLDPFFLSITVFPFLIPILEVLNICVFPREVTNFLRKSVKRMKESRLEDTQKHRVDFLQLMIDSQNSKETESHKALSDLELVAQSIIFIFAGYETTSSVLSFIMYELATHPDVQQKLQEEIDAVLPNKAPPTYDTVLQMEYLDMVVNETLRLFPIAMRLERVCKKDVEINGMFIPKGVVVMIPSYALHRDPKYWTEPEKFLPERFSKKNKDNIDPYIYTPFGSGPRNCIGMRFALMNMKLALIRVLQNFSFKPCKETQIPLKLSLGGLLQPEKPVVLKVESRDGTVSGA
Peroxisome proliferator-activated receptor gamma (Homo sapiens), sequence (P37231 whole entry, looked up): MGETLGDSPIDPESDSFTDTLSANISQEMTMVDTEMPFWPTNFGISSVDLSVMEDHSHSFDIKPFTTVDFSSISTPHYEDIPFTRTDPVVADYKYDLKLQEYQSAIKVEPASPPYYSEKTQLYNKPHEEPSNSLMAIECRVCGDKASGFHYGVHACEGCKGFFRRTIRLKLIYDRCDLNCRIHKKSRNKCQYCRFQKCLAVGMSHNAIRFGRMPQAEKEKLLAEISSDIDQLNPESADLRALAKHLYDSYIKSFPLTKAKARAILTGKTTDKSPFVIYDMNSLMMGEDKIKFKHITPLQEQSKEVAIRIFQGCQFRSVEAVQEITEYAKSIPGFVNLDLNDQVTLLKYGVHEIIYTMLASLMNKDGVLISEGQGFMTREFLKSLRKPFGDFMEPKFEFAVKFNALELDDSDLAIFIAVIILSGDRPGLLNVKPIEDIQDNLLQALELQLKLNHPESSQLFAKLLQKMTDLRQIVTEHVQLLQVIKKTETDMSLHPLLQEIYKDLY

Question: With `CC1=C(/C=C/C(C)=C/C=C/C(C)=C/C=O)C(C)(C)CCC1` as the compound, how does the Potency [1] read?
Answer: 21.5 µM (active)

Question: And the Potency [2]?
Answer: 53.9 µM (active)

Question: What about the Potency [3] of the same compound?
Answer: inactive

Question: What about the Potency [4] of the same compound?
Answer: inactive

Question: And the Potency [5]?
Answer: 29.8 µM (active)

Question: And the activation [6]?
Answer: -2.37%

Question: What about the Potency [7] of the same compound?
Answer: inactive

Question: With `c1ccc(SCCSc2ccccc2)cc1` as the compound, how does the Potency [1] read?
Answer: > 92 µM

Question: What about the Potency [2] of the same compound?
Answer: > 92 µM

Question: What about the Potency [8] of the same compound?
Answer: inactive

Question: And the Potency [3]?
Answer: inactive

Question: What about the caspase-3 activation [9] of the same compound?
Answer: 0.456%

Question: And the Potency [10]?
Answer: inactive

Question: What about the outcome [11] of the same compound?
Answer: inactive

Question: What about the Potency [4] of the same compound?
Answer: inactive

Question: What about the activation [12] of the same compound?
Answer: -1.09%

Question: And the activation [6]?
Answer: -4.5%

Question: And the Potency [7]?
Answer: inactive

Question: What about the Potency [13] of the same compound?
Answer: inactive

Question: What about the Potency [14] of the same compound?
Answer: inactive

Question: Which Potency [2] does the source give for `CC(/C=C/C=C(C)/C=C/C(=O)O)=C\C=C\C=C(C)\C=C\C=C(C)\C=C\C(=O)O` here?
Answer: > 92 µM

Question: What about the Potency [8] of the same compound?
Answer: inactive

Question: What about the Potency [3] of the same compound?
Answer: inactive

Question: And the Potency [15]?
Answer: 50.1 µM (active)

Question: And the outcome [16]?
Answer: inactive

Question: And the Potency [4]?
Answer: inactive

Question: And the Potency [17]?
Answer: inactive

Question: What about the Potency [5] of the same compound?
Answer: 37.6 µM (active)

Question: And the activation [12]?
Answer: -5.5%

Question: What about the activation [6] of the same compound?
Answer: -1.49%

Question: What about the Potency [13] of the same compound?
Answer: inactive

Question: What about the outcome [18] of the same compound?
Answer: inactive

Question: Which Potency [3] does the source give for `O=C(OCC1CO1)C1CCCCC1C(=O)OCC1CO1` (configuration not stated) here?
Answer: inactive

Question: And the caspase-3 activation [9]?
Answer: 4.8%

Question: What about the Potency [19] of the same compound?
Answer: inactive

Question: What about the Potency [15] of the same compound?
Answer: 50.1 µM (active)

Question: What about the Potency [17] of the same compound?
Answer: inactive

Question: What about the Potency [5] of the same compound?
Answer: 42.2 µM (active)

Question: What about the Potency [7] of the same compound?
Answer: inactive

Question: What about the Potency [13] of the same compound?
Answer: inactive

Question: And the Potency [14]?
Answer: inactive

Question: And the outcome [18]?
Answer: inactive

Question: What does the source list for `Brc1cc(Oc2cc(Br)c(Br)c(Br)c2Br)c(Br)c(Br)c1Br`?
Answer: Potency [2]: > 92 µM; Potency [8]: inactive; Potency [3]: inactive; caspase-3 activation [9]: 0.395%; Potency [20]: inactive; Potency [19]: inactive; Potency [17]: inactive; Potency [5]: inactive; activation [12]: -8.15% and -4.88%; activation [6]: 2.9% and 0.823%; Potency [7]: inactive; Potency [13]: inactive; Potency [14]: inactive

Question: With `CCN(CC)c1ccc(N)cc1` as the compound, how does the Potency [1] read?
Answer: 44 µM (active)

Question: And the Potency [8]?
Answer: inactive

Question: And the Potency [3]?
Answer: inactive

Question: And the caspase-3 activation [9]?
Answer: 18.6%

Question: And the Potency [15]?
Answer: 39.8 µM (active)

Question: What about the Potency [10] of the same compound?
Answer: inactive

Question: What about the Potency [4] of the same compound?
Answer: inactive

Question: And the Potency [5]?
Answer: 37.6 µM (active)

Question: What about the activation [12] of the same compound?
Answer: 11.7%

Question: And the activation [6]?
Answer: 0.867%

Question: What about the Potency [13] of the same compound?
Answer: 37.6 µM (active)

Question: And the Potency [14]?
Answer: inactive

Question: What does the source list for `Clc1nc2ccccc2nc1Cl`?
Answer: Potency [2]: > 92 µM; Potency [8]: inactive; Potency [20]: inactive; Potency [15]: inactive; outcome [16]: inactive; Potency [4]: inactive; Potency [17]: inactive; activation [6]: -0.675%; Potency [7]: inactive; Potency [13]: inactive
